High-throughput results: PubChem BioAssay, National Center for Advancing Translational Sciences (NCATS)
Sampled rows, rich in hits. Any-hit rate of the full collection: about 9.2%.
Rab9 prom act – qHTS Assay for Rab9 Promoter Activators; AID 485297, 2010; Huh7 Rab9 promoter-luciferase reporter, luminescence, 24 h; 320,000 compounds, 2.8% hits; Potency, µM (highest dose often 9.22 µM), inactives show top-dose activation, negative = inhibition, usual class: activators; further: % of control where 0% means no effect; nearly all actives have a fitted effect of over 60% in size
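Stable Rab9-luc Huh7, 1500 cells/well, 2 h settle; cmpd in DMSO, 24 h, 37 °C/5% CO2; luciferase reagent 10 min RT; luminescence.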
FLuc modulator – qHTS profiling assay for firefly luciferase inhibitor/activator using purifed enzyme and Km concentrations of substrates (counterscreen for miR-21 project). purified FLuc, Km substrates, luminescence inhibition. Luciferin 4-monooxygenase (Photinus pyralis), P08659. Potency, µM (highest dose often 57.5 µM), for inactives: at the top dose activity change, negative = inhibition, hits mostly inhibitors. 360,000 compounds, 6.9% hits. AID 588342, 2011;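 further: plate controls were vehicle for no effect and reference inhibitor for full effect; nearly all actives have a fitted effect of over 55% in size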
Target sequence (P08659 whole entry, looked up): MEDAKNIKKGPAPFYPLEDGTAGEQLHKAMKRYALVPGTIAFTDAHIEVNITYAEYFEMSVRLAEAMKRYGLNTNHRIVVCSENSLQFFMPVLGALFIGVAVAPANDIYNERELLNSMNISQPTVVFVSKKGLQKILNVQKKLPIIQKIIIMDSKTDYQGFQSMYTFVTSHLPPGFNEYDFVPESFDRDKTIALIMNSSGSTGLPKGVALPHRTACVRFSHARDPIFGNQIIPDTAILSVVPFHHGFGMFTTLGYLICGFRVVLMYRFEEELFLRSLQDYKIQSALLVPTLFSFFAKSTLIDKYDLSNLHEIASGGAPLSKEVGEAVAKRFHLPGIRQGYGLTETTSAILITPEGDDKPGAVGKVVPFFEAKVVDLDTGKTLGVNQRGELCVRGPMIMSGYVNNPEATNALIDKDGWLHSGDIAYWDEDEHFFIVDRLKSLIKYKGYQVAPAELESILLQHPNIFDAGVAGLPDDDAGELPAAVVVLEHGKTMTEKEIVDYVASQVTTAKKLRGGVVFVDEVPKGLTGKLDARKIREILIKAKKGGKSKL
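Purified P. pyralis luciferase (10nM final) with 10uM D-luciferin and 10uM ATP (Km levels) in 50mM Tris acetate pH 7.5, 10mM Mg acetate, 0.01% Tween-20, 0.05% BSA; qHTS 6-point titration, ~60 µM downward; luminescence read.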
SMN2 splice up – qHTS Assay for Enhancers of SMN2 Splice Variant Expression. Potency, µM (series often up to 46.1 µM), without a hit: at the highest dose activity change, positive = activation, actives largely listed as activators. HEK293 SMN2-luciferase splicing reporter, luminescence, 30-36 h. 210,000 compounds, 2.8% hits. AID 1458, 2008; further: % of control where 0% means no effect; nearly all actives have a fitted effect of over 55% in size
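HEK293 cells carry an SMN2 minigene-luciferase reporter in which exon 7 inclusion puts luciferase in frame. Cells were seeded at 2000 cells/well, attached for 10-12 hours, then exposed to compounds for 30-36 hours at 37C before ONE-Glo luminescence.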
ELG1 repair inh – qHTS screen for small molecules that inhibit ELG1-dependent DNA repair in human embryonic kidney (HEK293T) cells expressing luciferase-tagged ELG1; HEK293T ELG1-luciferase reporter, luminescence, 16 h; DNA damage induced by 5-fluorouridine; Potency, µM (doses to about 46.1 µM), inactives show top-dose activity change, negative = inhibition, most hits filed as inhibitors; AID 504467, 2011; 330,000 compounds, 2.3% hits; further: on the % scale 0 is the no-effect control and ±100 the full control effect; nearly all actives have a fitted effect of over 55% in size
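Quantitative HTS, concentration-response format. 2,000 cells/well co-treated with 5-fluorouridine and compound, 16 hr in 5% CO2 at 37 °C; ONE-Glo luminescence read after 30 min.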
NPC1 prom act – qHTS Assay for NPC1 Promoter Activators; 320,000 compounds, 2.4% hits; Huh7 NPC1 promoter luciferase reporter, 24 h; Potency, µM (doses to about 9.22 µM), for the others: top-dose activation, hits mostly activators; further: % of control where 0% means no effect; nearly all actives have a fitted effect of over 60% in size
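Luminescence from an NPC1 promoter-driven luciferase reporter in stably transfected Huh7 cells was measured after 24 h compound treatment at 37 °C, followed by 10 min ambient incubation with luciferase detection reagent.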
ELG1 genotox – qHTS screen for small molecules that induce genotoxicity in human embryonic kidney (HEK293T) cells expressing luciferase-tagged ELG1 | HEK293T ELG1-luciferase reporter, luminescence, 16 h | Potency, µM (doses to about 46 µM), without a hit: at the highest dose activity change, positive = activation, usual class: activators | 330,000 compounds, 1.3% hits; further: % of control where 0% means no effect; nearly all actives have a fitted effect of over 60% in size
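HEK293T cells expressing luciferase-tagged ELG1 were exposed to compound or DMSO vehicle for 16 hr at 37 °C and 5% CO2. Luciferase activity was then measured with ONE-Glo after 30 min at room temperature.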
ELG1 FLuc counter – qHTS screen for small molecules that inhibit ELG1-dependent DNA repair: Hit Confirmation in Cell-Based Luciferin Assay. shares compounds with ELG1 repair inh. cell-free firefly luciferase luminescence counter-screen, ViewLux. Potency, µM (doses to about 46.1 µM), for the others: at the top dose activity change, negative = inhibition, usual class: inhibitors. 350 compounds, 3% hits; further: on the % scale 0 is the no-effect control and ±100 the full control effect
ELG1-Luc inh – HTS assay for small molecules that inhibit ELG1-dependent DNA repair in human embryonic kidney (HEK293T) cells expressing luciferase-tagged ELG1: Hit Confirmation; shares compounds with ELG1 repair inh; HEK293T ELG1-luciferase levels, luminescence; cells co-treated with 5-fluorouridine; Potency, µM (top dose mostly 46.1 µM), for inactives: top-dose activity change, negative = inhibition, hits mostly inhibitors; 670 compounds, 68% hits; AID 624248, 2012; further: on the % scale 0 is the no-effect control and ±100 the full control effect; nearly all actives have a fitted effect of over 55% in size
ELG1-Luc MMS – inhibits ELG1-dependent repair under MMS stimulation in HEK293T cells; Potency, µM (highest dose often 46.1 µM), for the others: at the highest dose activity change, negative = inhibition, hits mostly inhibitors; 670 compounds, 53% hits; shares compounds with ELG1 repair inh; HEK293T luciferase-tagged ELG1 level, MMS stimulated; further: on the % scale 0 is the no-effect control and ±100 the full control effect; nearly all actives have a fitted effect of over 60% in size
ELG1 5-FU – qHTS screen for small molecules that inhibit ELG1-dependent DNA repair: Hit Confirmation with 5FU Viability; Potency, µM (top dose mostly 46.1 µM), without a hit: at the top dose activity change, negative = viability loss, usual class: cytotoxic; shares compounds with ELG1 repair inh; 670 tested, under 10 active; cell viability with 5-FU, ELG1-dependent repair;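 further: ELG1-luc HEK293T cells cotreated with 5-fluorouridine at 10 µM final; viability measured 16 h after compound addition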
ELG1 MMS viab – qHTS screen for small molecules that inhibit ELG1-dependent DNA repair: Hit Confirmation with MMS Viability; 670 compounds, 33% hits; Cell viability with MMS, ELG1-dependent DNA repair; Potency, µM (doses to about 46.1 µM), for inactives: at the highest dose activity change, negative = viability loss, usual class: cytotoxic; shares compounds with ELG1 repair inh;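 further: ELG1-luc HEK293T cells co-treated with 10 µM MMS; viability read 16 h after compound addition; on the % scale 0 is the no-effect control and ±100 the full control effect; nearly all actives have a fitted effect of over 60% in size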
ELG1 unstim viab – qHTS screen for small molecules that inhibit ELG1-dependent DNA repair: Hit Confirmation with Unstimulated Viability Assay; Potency, µM (titrated, usually from 45.9 µM), inactives show top-dose activity change, negative = loss of viability, usual class: cytotoxic; shares compounds with ELG1 repair inh; cell viability counter-screen, unstimulated, luminescence; 900 compounds, 8% hits;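 further: compound exposure lasted 16 hours before reading; on the % scale 0 is the no-effect control and ±100 the full control effect; nearly all actives have a fitted effect of over 55% in size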
FLuc enzyme – qHTS screen for small molecules that inhibit ELG1-dependent DNA repair: Hit Confirmation in Biochemical Luciferin Assay; shares compounds with ELG1 repair inh; purified firefly luciferase, luminescence counter-screen; Potency, µM (series often up to 57.5 µM), for inactives: top-dose activity, negative = inhibition, hits mostly inhibitors; 350 compounds, 10% hits; AID 624253, 2012; further: on the % scale 0 is the no-effect control and ±100 the full control effect
The depositor's hits bear a star; [ ] = dose if it differs, or a comment. The call rests on the fitted dose curve; in most records, active means well fitted curve in the direction sought with a large enough effect; inconclusive means small, poorly fitted or top-dose-only effect, or another doubt; inactive means no such curve, though single readings can be large; an effect the other way counts as inactive or inconclusive. Potency means the concentration at half of the fitted maximal effect.

Results for CC(=O)OC[C@]12CCC(C)=C[C@H]1O[C@@H]1[C@H](O)[C@@H](OC(C)=O)[C@@]2(C)[C@]12CO2 ?
Rab9 prom act: -43.9%; FLuc modulator: -2.5%; ELG1 repair inh: 0.0183µM*; NPC1 prom act: -52.6%; ELG1 genotox: -13.2%; ELG1 FLuc counter: inconclusive; ELG1-Luc inh: 0.0281µM*; ELG1-Luc MMS: 0.0177µM*; ELG1 5-FU: -0.2%; ELG1 MMS viab: 0.0445µM*; ELG1 unstim viab: inconclusive; FLuc enzyme: -5.2%

What do the screens show for `COc1ccc(-c2n[nH]c(=S)n2-c2ccc3c(c2)OCCO3)cc1OC`?
Rab9 prom act: 7.5%; FLuc modulator: 12µM*; ELG1 repair inh: inconclusive; NPC1 prom act: 0.8%; ELG1 genotox: inconclusive

How did C=CC[C@@H](CC(=O)N[C@H](CO)Cc1ccccc1)C(=O)NCCOC(=O)[C@@H](CC=C)Cc1ccc(F)cc1 do in these assays?
ELG1 repair inh: inconclusive; ELG1 genotox: -2.8%

What do the screens show for `CN(C(=O)Oc1ccc(F)cc1)c1ccccc1`?
Rab9 prom act: 1.2%; FLuc modulator: 2.8%; ELG1 repair inh: 18.3%; NPC1 prom act: 0.1%; ELG1 genotox: -0.2%

Results for COC(=O)c1ccc(-n2c(C)nc3ccccc3c2=O)cc1 ?
Rab9 prom act: -6.0%; FLuc modulator: 1.7%; SMN2 splice up: -9.3%; ELG1 repair inh: -4.5%; NPC1 prom act: 1.6%; ELG1 genotox: 0.3%

What do the screens show for `CN[C@@H]1C[C@@]2(C)O[C@@H]([C@@H]1OC)n1c3ccccc3c3c4c(c5c6ccccc6n2c5c31)C(=O)NC4`?
ELG1 FLuc counter: 0.706µM*; ELG1-Luc inh: 0.5µM*; ELG1-Luc MMS: 0.315µM*; ELG1 5-FU: 11.2µM*; ELG1 MMS viab: 0.997µM*; ELG1 unstim viab: 5µM*; FLuc enzyme: 0.7%

How did COc1ccc2c(c1)[nH]c1c(C)nccc12 do in these assays?
Rab9 prom act: -2.8%; FLuc modulator: -1.4%; SMN2 splice up: -25.4%; ELG1 repair inh: 2µM*; NPC1 prom act: 1.6%; ELG1-Luc inh: 2.81µM*; ELG1-Luc MMS: 11.2µM*; ELG1 5-FU: 9.3%; ELG1 MMS viab: inconclusive; ELG1 unstim viab: -14.3%

How did C[C@H](Br)CN(C[C@H](C)Br)c1ccc2c(c1)Cc1ccccc1-2 do in these assays?
SMN2 splice up: 1.4%[9.22 µM]

How did O=C(Nc1cccc(Cl)c1)OC1CN2CCC1CC2 (stereo unspecified) do in these assays?
Rab9 prom act: 17.8%; FLuc modulator: 13.5µM*; ELG1 repair inh: inconclusive; NPC1 prom act: 19.2%; ELG1 genotox: -14.0%

What do the screens show for `Cc1cc(/C=C2/C(=O)NC(=O)N(C)C2=O)c(C)n1-c1ccccc1`?
Rab9 prom act: -3.3%; FLuc modulator: 1.07µM*; SMN2 splice up: -4.3%; ELG1 repair inh: -10.7%; NPC1 prom act: -1.3%; ELG1 genotox: -0.6%

What do the screens show for `CCCSc1ccc2nc(NC(=O)OC)[nH]c2c1`?
Rab9 prom act: 17.1%; FLuc modulator: 3.01µM*; SMN2 splice up: inconclusive; ELG1 repair inh: inconclusive; NPC1 prom act: 23.7%; ELG1 genotox: -1.3%; ELG1 unstim viab: -2.6%

What do the screens show for `COc1ccc(CN2CCN(C(=O)Cn3c(=O)oc4cc(Cl)ccc43)CC2)c(OC)c1OC`?
Rab9 prom act: -15.5%; FLuc modulator: 0.2%; ELG1 repair inh: inconclusive; NPC1 prom act: -3.5%; ELG1 genotox: -6.9%

What do the screens show for `CCOC(=O)c1ccc(NC(=O)C2C3C=CC(O3)C2C(=O)O)cc1` (stereo unspecified)?
Rab9 prom act: 1.1%; FLuc modulator: -1.9%; SMN2 splice up: 12.8%; ELG1 repair inh: inconclusive; NPC1 prom act: 4.3%; ELG1 genotox: 12.6%

How did COc1cc(CN=C(C)c2c(O)n(C)c(=O)n(C)c2=O)cc(OC)c1 do in these assays?
Rab9 prom act: -0.1%; FLuc modulator: -0.6%; ELG1 repair inh: 13µM*; NPC1 prom act: -1.4%; ELG1 genotox: -11.9%
